This is an account of results in PubChem BioAssay AID709 (SRMLSC, 2007).

Screen size: about 65,000 compounds; about 3,600 (5.5%) were called active.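 The calls were made as follows: active = at 10 µM, mean starting fluorescence two-fold or more over control wells; inactive = the rest.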 This excerpt belongs to a sample that is enriched for actives.

The nature of the assay: intrinsic fluorescence of library compounds, ex339/em460 – biochemical, MLSMR library, data from DPM-DC assay, artefact control, profiling panel (AID 709).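 Also: signal is the first read of a kinetic run.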 Particulars: compound autofluorescence, ex339/em460 nm, NADH buffer; at 10 µM; stronger effect = higher value; 1 = no-compound wells, NADH background.
`Cc1ccc(C(C)C)c(OCc2nnc(SCC(=O)Nc3nccs3)n2C)c1`: the fluorescence fold increase is 1.13 (inactive).

On to `O=C(CSc1nc2ncccc2[nH]1)Nc1ccc2c(c1)OCCO2`, for which the fluorescence fold increase was 1.01 (inactive).

On to `CSc1nc(O)c(Cc2ccccc2)c(=O)[nH]1`, for which the fluorescence fold increase is 1.07 (inactive).

`O=c1oc2cc(O)ccc2cc1-c1ccc(F)cc1`: the fluorescence fold increase is 3.81 (active).

In the case of `c1ccc2[nH]c(-c3nc4ccccc4[nH]3)nc2c1`, the fluorescence fold increase was 2.21 (active).

As to `COc1ccc(OC)c(-n2cc3c(=O)n(C)c(=O)n(C)c3c2)c1`, the fluorescence fold increase was 1.3 (inactive).

Regarding `CCOc1ccc(-c2nnc3ccc(SC)nn23)cc1`, the fluorescence fold increase is 1.17 (inactive).

As to `COC(=O)C(C)C1Sc2ccccc2NC1=O` (stereo not given), the fluorescence fold increase was 1.01 (inactive).

As for `COC(=O)c1ccc(OC(=O)c2nn(C)cc2Cl)c(OC)c1`, the fluorescence fold increase was 1.11 (inactive).

Take `C[N+](C)(C)CCNC(=O)c1c(O)c2c([nH]c1=O)CCCC2`: the fluorescence fold increase was 1.18 (inactive).

For the compound `CCOC(=O)N1CCN(C(=O)c2ccc3nc4cc(Cl)ccc4c(=O)n3c2)CC1`, the fluorescence fold increase is 3.31 (active).

Take `COC(=O)COc1ccc2oc(=O)cc(C)c2c1`: the fluorescence fold increase was 2.31 (active).

For `CCc1ccc2oc(-c3ccc(N)cc3)nc2c1`, the fluorescence fold increase was 2.12 (active).

On to `CCOC(=O)c1c(NC(=O)c2ccc(Br)o2)sc2c1CCCC2`, for which the fluorescence fold increase is 2.17 (active).

As for `Cn1c(=O)c2c(nc(CN3CCOCC3)n2Cc2ccccc2)n(C)c1=O`, the fluorescence fold increase is 1.04 (inactive).

As for `CC(=O)c1cc2c(cc1N)OCO2`, the fluorescence fold increase is 1.13 (inactive).

As to `Cc1cc(N2CCCC2)n2nc(C)c(-c3ccccc3)c2n1`, the fluorescence fold increase is 1.68 (inactive).

`COc1ccc(/C(O)=C2/C(=O)C(=O)N(c3nc(C)c(C)s3)C2c2ccco2)cc1` (stereo not given): the fluorescence fold increase was 1.08 (inactive).

Consider `Fc1ccccc1CCNc1nnnn1-c1ccccc1`, for which the fluorescence fold increase was 1.11 (inactive).

Turning to `Cc1cccc(-n2c(N)cc(=O)nc2SC(C)C(=O)NC2CCCCC2)c1` (stereo not given), the fluorescence fold increase is 1.06 (inactive).

Take `CCc1c(C)sc(NC(=O)c2ccc(Br)o2)c1C(=O)OC`: the fluorescence fold increase is 2.8 (active).

Turning to `CC(=O)Oc1cc2c(C(=O)NCCN3CCOCC3)c(C)oc2c2ccccc12`, the fluorescence fold increase was 1.19 (inactive).

With `COc1cc(C2C(C(=O)c3ccc(C)o3)=C(O)C(=O)N2Cc2cccnc2)ccc1O` (stereo not given), the fluorescence fold increase was 1.02 (inactive).

Consider `CCc1nnc(NC(=O)CSc2nnc(COc3ccc(C#N)cc3)n2-c2ccccc2)s1`, for which the fluorescence fold increase was 1.27 (inactive).

`CCSc1nc(C)nc2c1oc1ccccc12`: the fluorescence fold increase is 1.02 (inactive).

Regarding `CCOC(=O)c1ccc(NC(=O)CS(=O)(=O)c2cn(CC)c3ccccc23)cc1`, the fluorescence fold increase was 1.08 (inactive).

For `Cc1nc(NC(=O)C23CCC(C)(C(=O)O2)C3(C)C)sc1C` (stereo not given), the fluorescence fold increase is 1.02 (inactive).

As for `COC(=O)Cc1csc(Nc2c(C)n(C)n(-c3ccccc3)c2=O)n1`, the fluorescence fold increase is 1.09 (inactive).

Regarding `Cc1cccn2c(=O)c3cc(C(=O)N4COCC4(C)C)n(C)c3nc12`, the fluorescence fold increase is 4.96 (active).

Consider `Cc1cc(C(=O)CC#N)c(C)n1CC(F)(F)F`, for which the fluorescence fold increase was 1.05 (inactive).

Take `CCOc1ccc2c(c1)cc(CN(C(=O)CC)C1CCCCC1)c1nnnn12`: the fluorescence fold increase is 1.21 (inactive).

On to `Cc1ccc(NC(=O)c2cc(-c3ccc(C)o3)nc3ccccc23)nc1`, for which the fluorescence fold increase is 2.48 (active).

For the compound `O=C(Nc1ccc(-c2nnc(-c3ccccc3)o2)cc1)c1ccc(Br)o1`, the fluorescence fold increase was 1.45 (inactive).

For `Cc1cc(C)c2c(n1)nn1c(N3CCN(c4cccc(Cl)c4)CC3)cc(C)nc21`, the fluorescence fold increase was 2.17 (active).

Consider `Cc1ccsc1-c1nc(CSCC(=O)NCCN2CCCC2)c(C)o1`, for which the fluorescence fold increase was 2.22 (active).

As for `COc1ccc(C(C(O)C(=O)c2c[nH]c3ccccc23)N2CCN(c3ccccc3)CC2)cc1` (stereo not given), the fluorescence fold increase is 1.15 (inactive).

On to `Cc1oc(C)c(C(=O)NCCCC(=O)O)c1C(=O)NCCCC(=O)O`, for which the fluorescence fold increase is 1.14 (inactive).

For the compound `COc1ccc2c(c1)CCc1c(C(=O)N3CCCC3)noc1-2`, the fluorescence fold increase is 1.1 (inactive).

As to `COc1cc(OC)cc(C(=O)Nc2ccc(-c3nc4ccccc4o3)c(O)c2)c1`, the fluorescence fold increase was 2.11 (active).

As to `COc1ccc(CCNC(=O)c2cc(-c3ccc4c(c3)OCO4)on2)cc1OC`, the fluorescence fold increase is 1.07 (inactive).

Turning to `CCCCn1nnnc1NCc1cc(OC)c(OC)c(OC)c1`, the fluorescence fold increase is 1.07 (inactive).

For `Cc1nc(SCC(=O)Nc2cc(C)on2)c2c(C)c(C)sc2n1`, the fluorescence fold increase was 1.11 (inactive).

Regarding `COc1ccc(-c2cc(C(F)(F)F)n3nc(C(=O)N4CCOCC4)c(Cl)c3n2)cc1`, the fluorescence fold increase is 1.17 (inactive).

In the case of `CN(c1ccc(C(=O)N2CCc3ccccc3C2)cc1)S(C)(=O)=O`, the fluorescence fold increase was 1.11 (inactive).

For `COC(=O)C(C)Sc1ccc2nnc(-c3cccc(F)c3)n2n1` (stereo not given), the fluorescence fold increase is 2.06 (active).

For the compound `Cc1cc2cc(CNC(=O)c3ccc(S(=O)(=O)N4CCOCC4)cc3)ccc2[nH]1`, the fluorescence fold increase is 1.07 (inactive).

For the compound `N#Cc1nc(COc2ccc(-c3ccccc3)cc2)oc1NCc1cccnc1`, the fluorescence fold increase was 1.07 (inactive).

Take `Cc1ccc(Cn2ccc(NC(=O)c3cc(C(C)C)on3)n2)cc1`: the fluorescence fold increase is 1.08 (inactive).

Turning to `Fc1ccc2[nH]c3c(N4CCSCC4)ncnc3c2c1`, the fluorescence fold increase is 1.68 (inactive).

In the case of `CC(=O)OCc1cc2cc(C)ccc2[nH]c1=O`, the fluorescence fold increase is 1.43 (inactive).

In the case of `O=C(COc1ccccc1)NCc1ccc2c(c1)OCO2`, the fluorescence fold increase is 1.08 (inactive).

With `COc1cccc(C(=O)c2cc3ccc(O)cc3oc2=O)c1`, the fluorescence fold increase is 1.05 (inactive).

With `CCOC(=O)C1CCN(C(=O)C2CCN(S(=O)(=O)N3CCCC3)CC2)CC1`, the fluorescence fold increase is 1.03 (inactive).

Take `CCCCc1nccn1CCn1ccnc1CCCC`: the fluorescence fold increase is 1.03 (inactive).

`CCC(c1nnnn1Cc1ccco1)N(Cc1cc2cc(OC)ccc2[nH]c1=O)C1CCCCC1` (stereo not given): the fluorescence fold increase is 1.39 (inactive).

With `O=C(COc1ccc2oc3c(c2c1)CCCC3)Nc1ccccn1`, the fluorescence fold increase is 1.06 (inactive).

As to `COc1cc(C(=O)Nc2nccs2)cc(OC)c1OC`, the fluorescence fold increase is 1.09 (inactive).

Take `COc1ccc(N2C(=O)CCC(C(=O)Nc3ccccn3)C2c2ccc(OC)c(OC)c2)cc1` (stereo not given): the fluorescence fold increase was 0.92 (inactive).

Turning to `CCOc1nc(OCC)nc(-n2cc(-c3ccccc3)nn2)n1`, the fluorescence fold increase was 1.06 (inactive).

In the case of `Cc1ccccc1NC(=O)NCc1ccco1`, the fluorescence fold increase was 1.12 (inactive).
